Activity calls are given as the source filed them. Rule for the calls: active = hit-call score of the fitted dose curve at least 0.9, where 1 is the maximum; inactive = score below 0.9.

Experimental findings from PubChem BioAssay (EPA / NIEHS) are described below.

Read-out in assay [1]: Urokinase-type plasminogen activator receptor (uPAR), PLAUR (gene 5329)
Nature of the assay: BSK_CASM3C_uPAR: BioMAP Diversity Plus: CASM3C Assay for Urokinase-type plasminogen activator receptor (uPAR) Biomarker Activity (AID 2283054).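 Note: cell-surface uPAR protein level quantified by ELISA.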 Particulars: primary human coronary artery smooth muscle cells; actives raise or lower the signal.

Read-out in assay [2]: Vascular cell adhesion molecule 1 (VCAM1), VCAM1 (gene 7412)
Nature of the assay: BSK_CASM3C_VCAM1: BioMAP Diversity Plus: CASM3C Assay for Vascular cell adhesion molecule 1 (VCAM1) Biomarker Activity (AID 2283055).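 Note: VCAM-1 protein level quantified by ELISA on the cells.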 Particulars: primary human coronary artery smooth muscle cells; actives raise or lower the signal.

Read-out in assay [3]: Collagen III, COL3A1 (gene 1281)
Nature of the assay: BSK_hDFCGF_CollagenIII: BioMAP Diversity Plus: hDFCGF Assay for Collagen III Biomarker Activity (AID 2283056). Particulars: primary human foreskin fibroblasts; actives raise or lower the signal. The gist of the method: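 ELISA readout of Collagen III in human dermal (foreskin) fibroblasts, taken 24 h post-treatment. Gain or loss relative to DMSO vehicle fitted in both directions.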

Read-out in assay [4]: Epidermal growth factor receptor (EGFR), EGFR (gene 1956)
As to the kind of experiment: BSK_hDFCGF_EGFR: BioMAP Diversity Plus: hDFCGF Assay for Epidermal growth factor receptor (EGFR) Biomarker Activity (AID 2283057). Particulars: primary human foreskin fibroblasts; actives raise or lower the signal. The gist of the method:
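Dosing human primary skin fibroblasts, then measuring surface EGFR by ELISA at 24 h, gives the endpoint; gains and losses relative to DMSO were fitted in both directions.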

Read-out in assay [5]: Interleukin-8 (IL8), CXCL8 (gene 3576)
Nature of the assay: BSK_hDFCGF_IL8: BioMAP Diversity Plus: hDFCGF Assay for Interleukin-8 (IL8) Biomarker Activity (AID 2283058). Particulars: primary human foreskin fibroblasts; actives raise or lower the signal. An outline of the steps:
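IL-8 levels read by ELISA at 24 hours after dosing human skin fibroblast cultures. Parallel SRB staining assessed overt cytotoxicity, and gain or loss of signal was fitted against DMSO control.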

Assay [6] in a line: BSK_hDFCGF_Proliferation: Cell Proliferation Assessment in the BioMAP Diversity Plus: hDFCGF Assay (AID 2283059).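 Note: curves fitted for both rise and fall of signal versus DMSO baseline.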 Particulars: primary human foreskin fibroblasts. The gist of the method:
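This proliferation readout used SRB total-protein staining of human foreskin fibroblasts […], normalized to DMSO with bidirectional curve fitting.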

Read-out in assay [7]: Macrophage colony-stimulating factor (MCSF), CSF1 (gene 1435)
As to the kind of experiment: BSK_hDFCGF_MCSF: BioMAP Diversity Plus: hDFCGF Assay for Macrophage colony-stimulating factor (MCSF) Biomarker Activity (AID 2283060). Particulars: primary human foreskin fibroblasts; actives raise or lower the signal. The gist of the method:
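M-CSF levels read by ELISA at 24 h post-dosing in human skin fibroblasts. Parallel cultures stained with SRB assessed cytotoxicity at the same time point; response fitted in both directions against the DMSO baseline.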

Assay [8] is described as follows: BSK_hDFCGF_SRB: Viability Assessment in the BioMAP Diversity Plus: hDFCGF Assay (AID 2283061).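 Note: cells exposed to compound for 24 h before the read.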 Particulars: primary human foreskin fibroblasts. An outline of the steps: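 Viability was read as total protein: after 10% TCA fixation, wells were stained with 0.1% sulforhodamine B and read at 560 nm. Primary human foreskin fibroblasts were dosed for 24 h, with bidirectional fitting versus DMSO.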

Read-out in assay [9]: TIMP metallopeptidase inhibitor 1 (TIMP1), TIMP1 (gene 7076)
As to the kind of experiment: BSK_hDFCGF_TIMP1: BioMAP Diversity Plus: hDFCGF Assay for TIMP metallopeptidase inhibitor 1 (TIMP1) Biomarker Activity (AID 2283062). Particulars: primary human foreskin fibroblasts; actives raise or lower the signal. The gist of the method: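 TIMP-1 measured by ELISA 24 h after chemical dosing of primary human skin fibroblasts, with gain or loss fitted relative to DMSO. Parallel SRB staining (560 nm) monitored overt cytotoxicity.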

Read-out in assay [10]: Monokine induced gamma interferon (MIG), CXCL9 (gene 4283)
Nature of the assay: BSK_hDFCGF_MIG: BioMAP Diversity Plus: hDFCGF Assay for Monokine induced gamma interferon (MIG) Biomarker Activity (AID 2283063). Particulars: primary human foreskin fibroblasts; actives raise or lower the signal. The gist of the method:
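Human primary foreskin fibroblasts in the hDFCGF system, exposed to test chemical for 24 h; MIG measured by ELISA. Bidirectional curve fitting against DMSO negative control as activity baseline.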

Read-out in assay [11]: Matrix Metallopeptidase 1 (MMP1), MMP1 (gene 4312)
As to the kind of experiment: BSK_hDFCGF_MMP1: BioMAP Diversity Plus: hDFCGF Assay for Matrix Metallopeptidase 1 (MMP1) Biomarker Activity (AID 2283064). Particulars: primary human foreskin fibroblasts; actives raise or lower the signal. The gist of the method:
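MMP1 levels quantified by ELISA 24 h after dosing human dermal fibroblast cultures, with parallel SRB total-protein staining for overt cytotoxicity. Data fitted in both directions against DMSO baseline.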

Read-out in assay [12]: Vascular cell adhesion molecule 1 (VCAM1), VCAM1 (gene 7412)
Nature of the assay: BSK_hDFCGF_VCAM1: BioMAP Diversity Plus: hDFCGF Assay for Vascular cell adhesion molecule 1 (VCAM1) Biomarker Activity (AID 2283065). Particulars: primary human foreskin fibroblasts; actives raise or lower the signal. The gist of the method: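 ELISA readout of VCAM-1 on human dermal fibroblast primary cultures, 24 h after chemical exposure. Gain or loss of signal fitted in both directions against DMSO baseline.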

Read-out in assay [13]: Plasminogen activator inhibitor-1 (PAI1), SERPINE1 (gene 5054)
As to the kind of experiment: BSK_hDFCGF_PAI1: BioMAP Diversity Plus: hDFCGF Assay for Plasminogen activator inhibitor-1 (PAI1) Biomarker Activity (AID 2283066). Particulars: primary human foreskin fibroblasts; actives raise or lower the signal. The gist of the method:
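Fibroblasts from human foreskin were treated with test chemical. After 24 h, PAI-1 was measured by ELISA. Activity was fitted in both directions relative to DMSO.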

Read-out in assay [14]: Intercellular Adhesion Molecule 1 (ICAM1), ICAM1 (gene 3383)
Nature of the assay: BSK_KF3CT_ICAM1: BioMAP Diversity Plus: KF3CT Assay for Intercellular Adhesion Molecule 1 (ICAM1) Biomarker Activity (AID 2283067). Particulars: primary human keratinocytes with fibroblasts; actives raise or lower the signal. An outline of the steps: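 Cell-surface ICAM-1 was measured by ELISA 24 h after dosing primary human skin keratinocytes co-cultured with fibroblasts. Parallel SRB staining tracked overt cytotoxicity. Gain or loss of signal was fitted relative to DMSO.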

Read-out in assay [15]: Interferon-gamma inducible Protein 10 (IP10), CXCL10 (gene 3627)
As to the kind of experiment: BSK_KF3CT_IP10: BioMAP Diversity Plus: KF3CT Assay for Interferon-gamma inducible Protein 10 (IP10) Biomarker Activity (AID 2283068). Particulars: primary human keratinocytes with fibroblasts; actives raise or lower the signal. An outline of the steps: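 Signal is secreted/surface IP-10 by ELISA in a human primary skin co-culture of keratinocytes and foreskin fibroblasts, taken 24 h post-dosing; DMSO served as negative control.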

Assay [16] in a line: BSK_KF3CT_SRB: Viability Assessment in the BioMAP Diversity Plus: KF3CT Assay (AID 2283069).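 Note: total protein by sulforhodamine B staining as a cytotoxicity measure; read 24 h after compound addition.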 Particulars: primary human keratinocytes with fibroblasts. An outline of the steps:
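Cytotoxicity was gauged by SRB staining (0.1% SRB, 10% TCA fixation, 560 nm) of parallel cultures at 24 h. The cells were primary human skin keratinocytes co-cultured with fibroblasts, and activity was fitted in both directions against DMSO.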

Read-out in assay [17]: Interleukin-1 alpha (IL1a), IL1A (gene 3552)
As to the kind of experiment: BSK_KF3CT_IL1a: BioMAP Diversity Plus: KF3CT Assay for Interleukin-1 alpha (IL1a) Biomarker Activity (AID 2283070). Particulars: primary human keratinocytes with fibroblasts; actives raise or lower the signal. The gist of the method:
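IL-1a was detected by ELISA 24 h after chemical treatment of a co-culture of human skin keratinocytes and foreskin fibroblasts. Gain or loss of signal was fitted against the DMSO baseline.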

Read-out in assay [18]: TIMP metallopeptidase inhibitor 2 (TIMP2), TIMP2 (gene 7077)
Nature of the assay: BSK_KF3CT_TIMP2: BioMAP Diversity Plus: KF3CT Assay for TIMP metallopeptidase inhibitor 2 (TIMP2) Biomarker Activity (AID 2283071). Particulars: primary human keratinocytes with fibroblasts; actives raise or lower the signal. An outline of the steps:
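Chemicals were dosed onto human skin primary co-cultures of keratinocytes and foreskin fibroblasts, and TIMP-2 was measured by ELISA after 24 hours. Activity in either direction was fitted relative to DMSO.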

Read-out in assay [19]: Transforming growth factor beta 1 (TGFb1), TGFB1 (gene 7040)
Nature of the assay: BSK_KF3CT_TGFb1: BioMAP Diversity Plus: KF3CT Assay for Transforming growth factor beta 1 (TGFb1) Biomarker Activity (AID 2283072). Particulars: primary human keratinocytes with fibroblasts; actives raise or lower the signal. An outline of the steps: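 KF3CT co-culture (keratinocytes + fibroblasts), 24 h exposure → TGF-b1 ELISA → bidirectional fit, DMSO = baseline. Parallel SRB total-protein staining (0.1% SRB, 10% TCA fixation, 560 nm) for cytotoxicity.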

Consider `NC(=S)Nc1ccccc1`, for which the result in assay [1], in assay [2], in [3], in assay [4], in assay [5] and in [6] was inactive. The result in assay [7], in assay [8], in assay [9], in assay [10], in [11] and in assay [12] was inactive. Also, the result in assay [13], in assay [14], in assay [15], in [16], in [17] and in assay [18] was inactive. The result in assay [19] was inactive.
For `C=CC(=O)OCCCCCC(C)C`, the result in assay [1], in assay [2], in assay [3], in assay [6], in assay [7] and in [8] was inactive. For the same compound, the result in assay [9], in assay [10], in assay [11], in assay [12], in [13] and in assay [14] was inactive. The result in assay [15], in assay [16], in assay [17], in assay [18] and in assay [19] was inactive.
On to `NC(=O)O`, for which the outcome in assay [1], in assay [2], in assay [3], in assay [5], in assay [6] and in assay [7] was inactive. The result in [8], in assay [9], in assay [10], in assay [11], in assay [12] and in assay [13] was inactive. The result in [14], in assay [15], in assay [16], in assay [17], in assay [18] and in assay [19] was inactive.
Consider `CC(C)CCCCCCOC(=O)c1ccccc1C(=O)OCCCCCCC(C)C`, for which the result in assay [1], in assay [2], in assay [3], in assay [4], in assay [5] and in assay [6] was inactive. Also, the outcome in assay [7], in assay [8], in assay [9], in assay [10], in assay [11] and in [12] was inactive. Also, the result in assay [13], in assay [14], in assay [15], in assay [16], in assay [18] and in [19] was inactive. The half-maximal activity concentration (AC50) in assay [17] was 1580 nM (active).
With `CCC(=O)C(CC(C)N(C)C)(c1ccccc1)c1ccccc1` (stereo unspecified), the result in assay [1], in [2], in assay [3], in assay [4], in assay [6] and in [7] was inactive. In addition, the result in assay [8], in assay [9], in assay [10], in assay [11], in assay [12] and in assay [13] was inactive. Besides, the outcome in assay [14], in assay [15], in assay [16], in [17], in assay [18] and in assay [19] was inactive.

What is called AC50 is the midpoint of the concentration-response curve, whichever way the signal moves.
